# Results filed as inconclusive are left out. Entries that show only a call come without a potency. The source made the active and inactive calls. Unless noted, calls follow the shape of the dose curve; as a rule, active = well fitted curve in the direction sought with a large enough effect; inconclusive = small, poorly fitted or top-dose-only effect, or another doubt; inactive = no such curve, though single readings can be large; an effect the other way counts as inactive or inconclusive. Where a SMILES comes first, the peptide text is derived from it.
# Tests used:
# [1] = test system: Zika virus NS2B-NS3 protease; assay: Primary screen GU AMC qHTS for Zika virus inhibitors (AID 1347154); also: nearly all actives have a fitted effect of over 70% in size
# In short: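 Unlinked Zika NS2B hydrophilic domain–NS3 protease complex at 25 nM in 10 mM Tris-HCl pH 8.0, 0.01% Tween 20, with an AMC peptide substrate. Fluorescence change (340/450 nm) over 15 min at room temperature, normalized to controls, fitted to 4-parameter Hill.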
# [2] = Primary qHTS for small molecule stabilizers of the endoplasmic reticulum resident proteome: Secreted ER Calcium Modulated Protein (SERCaMP) assay (AID 1508630)
# In short: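 The SH-SY5Y reporter protocol was run at 3 concentrations up to 38.3 uM (primary) or 11 concentrations (follow-up): 16 h compound, 100 nM thapsigargin for 4 h, then extracellular luciferase luminescence.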
# [3] = AP1 Signaling Pathway (AID 357; active = well fitted curve in either direction with a large enough effect, not every such curve was filed as active;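 also: ME-180 reporter cells stimulated with EGF at its EC50 level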)
# In short: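 In this screen, ME-180 cells in Opti-MEM with 0.5% dialyzed FBS received EC50 EGF and compound titrations for 5 h. AP-1 reporter beta-lactamase was detected via CCF4 ratio, giving AC50 for positive and negative modulators.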
# [4] = target: Cytochrome P450 1A2 (Homo sapiens) (UniProt P05177); assay: p450-cyp1a2 (AID 410; calls by dose curve; also: potency is read from the fitted curve at half-maximal effect)
# Chain of Cytochrome P450 1A2 (Homo sapiens) (P05177 whole entry, looked up): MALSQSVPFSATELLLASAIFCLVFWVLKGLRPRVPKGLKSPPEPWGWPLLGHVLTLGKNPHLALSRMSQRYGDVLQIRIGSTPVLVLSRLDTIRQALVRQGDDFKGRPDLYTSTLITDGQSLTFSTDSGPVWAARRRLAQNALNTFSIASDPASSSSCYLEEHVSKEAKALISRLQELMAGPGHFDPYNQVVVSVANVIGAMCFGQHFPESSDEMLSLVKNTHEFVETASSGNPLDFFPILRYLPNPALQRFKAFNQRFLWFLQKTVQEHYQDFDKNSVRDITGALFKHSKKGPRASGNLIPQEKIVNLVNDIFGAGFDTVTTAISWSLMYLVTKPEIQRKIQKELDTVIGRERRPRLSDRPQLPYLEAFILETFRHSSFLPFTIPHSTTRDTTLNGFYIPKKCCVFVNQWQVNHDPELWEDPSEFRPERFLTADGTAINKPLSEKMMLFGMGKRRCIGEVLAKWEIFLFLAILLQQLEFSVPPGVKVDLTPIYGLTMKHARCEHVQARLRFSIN
# In short: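 Luminescent demethylation readout: Luciferin-ME (100uM, equal to Km) turned over by 20nM CYP1A2 for 60 min at room temperature after NADPH regeneration addition, following 10 min compound preincubation. Normalization used 57 uM furafylline as full inhibition.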
# [5] = NFAT Signaling Pathway (AID 444; active = well fitted curve in either direction with a large enough effect, not every such curve was filed as active;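 also: carbachol stimulus at about its EC50 of 1 µM final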); details: Jurkat NFAT-bla M1, carbachol, beta-lactamase ratio, 5 h
# In short: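 Jurkat cells with NFAT-driven β-lactamase reporter and co-expressed M1 receptor, stimulated with carbachol (final 1 uM, ~EC50), compound titration, 5 h at 37 °C. CCF4 loaded 1 h at RT; 460/530 nm ratio gave %activity and AC50.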
# [6] = Stat Signaling Pathway (AID 446; active = well fitted curve in either direction with a large enough effect, not every such curve was filed as active;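 also: ME-180 cervical cancer cells given 40 pM IL-6 alongside compound; SIE-controlled beta-lactamase reporter measured as 460/530 nm FRET emission ratio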)
# In short: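 Emission at 460 and 530 nm (excitation 405 nm) reports SIE-controlled beta-lactamase in ME-180 cells. Cells received compound with 40 pM IL-6 for 5 hrs at 37 C; data scaled between 300 pM IL-6 and 125 nM JAK-inhibitor controls.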
# [7] = target: Glucocorticoid receptor (Homo sapiens) (UniProt P04150); assay: GR-GFP Redistribution (AID 450;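 active = compounds whose dose series gives a full or clear partial fitted curve of increased nuclear translocation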; also: potency is read from the fitted curve at half-maximal effect); details: U2OS GR-GFP nuclear translocation, laser cytometry, 2 h
# Chain of Glucocorticoid receptor (Homo sapiens) (P04150 whole entry, looked up, the tested form may be a part): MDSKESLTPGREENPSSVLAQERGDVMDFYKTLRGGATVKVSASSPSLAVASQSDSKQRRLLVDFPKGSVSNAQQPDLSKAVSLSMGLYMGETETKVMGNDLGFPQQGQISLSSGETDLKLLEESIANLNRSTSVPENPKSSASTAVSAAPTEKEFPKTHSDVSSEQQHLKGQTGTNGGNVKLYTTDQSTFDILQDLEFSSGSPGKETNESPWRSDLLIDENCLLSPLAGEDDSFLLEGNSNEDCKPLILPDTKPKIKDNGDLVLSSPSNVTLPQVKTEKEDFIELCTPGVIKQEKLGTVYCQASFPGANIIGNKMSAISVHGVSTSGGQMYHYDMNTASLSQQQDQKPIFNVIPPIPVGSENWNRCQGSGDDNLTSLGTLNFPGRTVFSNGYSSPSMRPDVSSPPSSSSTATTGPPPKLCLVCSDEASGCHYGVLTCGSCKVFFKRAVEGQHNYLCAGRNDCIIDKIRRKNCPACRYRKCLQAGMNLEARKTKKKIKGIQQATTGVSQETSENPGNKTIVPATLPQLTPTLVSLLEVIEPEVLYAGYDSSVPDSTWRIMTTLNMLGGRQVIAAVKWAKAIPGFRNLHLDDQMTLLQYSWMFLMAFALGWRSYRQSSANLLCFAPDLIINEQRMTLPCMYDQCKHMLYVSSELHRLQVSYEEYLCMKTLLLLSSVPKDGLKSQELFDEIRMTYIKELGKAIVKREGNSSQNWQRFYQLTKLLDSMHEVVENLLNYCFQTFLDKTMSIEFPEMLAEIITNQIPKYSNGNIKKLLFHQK
# [8] = target: Mitogen-activated protein kinase 10 (Mus musculus) (UniProt Q61831); assay: JNK3 AlphaScreen Assay (AID 530; active = well fitted curve in either direction with a large enough effect, not every such curve was filed as active;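 also: kinase came from lysate of stimulated human HepG2 cells; signal reports phosphorylation of biotinylated GST-cJun 1-79 at Ser73 with 10 µM ATP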)
# In short: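 Activity was read by AlphaScreen after JNK3-containing HepG2 lysate (cytokine pre-activated) phosphorylated biotinylated GST-cJun with 10 uM ATP at room temperature. Phospho-Ser73 cJun antibody with Protein-A acceptor beads provided detection.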
# [9] = target: 3',5'-cyclic-AMP phosphodiesterase 4B (Homo sapiens) (UniProt Q07343); assay: qHTS Assay for Inhibitors of PDE-IV (AID 607; active = well fitted activation curve with a large enough effect in the main read-out, with a control signal flat, not every such curve was filed as active; also: potency is read from the fitted curve at half-maximal effect)
# Chain of 3',5'-cyclic-AMP phosphodiesterase 4B (Homo sapiens) (Q07343 whole entry, looked up): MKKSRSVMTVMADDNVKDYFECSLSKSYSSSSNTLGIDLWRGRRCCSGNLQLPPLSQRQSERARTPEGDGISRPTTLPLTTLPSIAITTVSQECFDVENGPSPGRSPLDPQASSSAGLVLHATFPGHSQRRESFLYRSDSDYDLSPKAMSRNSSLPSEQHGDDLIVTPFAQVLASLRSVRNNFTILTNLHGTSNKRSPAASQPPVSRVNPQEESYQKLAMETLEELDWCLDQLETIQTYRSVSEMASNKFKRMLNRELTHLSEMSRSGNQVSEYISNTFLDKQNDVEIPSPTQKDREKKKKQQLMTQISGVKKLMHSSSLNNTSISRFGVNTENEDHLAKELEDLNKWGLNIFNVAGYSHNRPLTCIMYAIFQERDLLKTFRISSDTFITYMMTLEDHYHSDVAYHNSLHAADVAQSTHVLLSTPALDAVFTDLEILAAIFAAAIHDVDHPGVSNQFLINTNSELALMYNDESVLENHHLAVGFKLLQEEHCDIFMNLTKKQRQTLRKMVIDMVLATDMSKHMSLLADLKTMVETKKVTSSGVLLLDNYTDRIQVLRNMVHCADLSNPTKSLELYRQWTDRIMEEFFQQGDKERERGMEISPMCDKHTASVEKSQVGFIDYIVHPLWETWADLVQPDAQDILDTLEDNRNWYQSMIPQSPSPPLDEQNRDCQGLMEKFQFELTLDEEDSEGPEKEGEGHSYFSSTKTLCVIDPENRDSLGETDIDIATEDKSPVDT
# In short: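 The readout is membrane depolarisation from a cAMP-sensing CNG channel, detected with a potential dye at ex 535/em 590. Cells were HEK293-derived (endogenous PDE-IV) at 1000 cells/well, titrated up to 22.9 uM final.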
# [10] = target: Cytochrome P450 2C9 (Homo sapiens) (UniProt P11712); assay: qHTS Assay for Inhibitors and Substrates of Cytochrome P450 2C9 (AID 883); also: potency is read from the fitted curve at half-maximal effect; nearly all actives have a fitted effect of over 60% in size
# In short: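 10nM CYP2C9 + 100uM Luciferin-H (=KM), 25mM KPO4; cpd 10 min 37C; NADPH regen, 60 min 37C; stop/detect with P450 Glo-Buffer 20 min; luminescence. Norm. to 57uM sulphaphenazole as full inhibition.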
# [11] = target: Cytochrome P450 3A4 (Homo sapiens) (UniProt P08684); assay: qHTS Assay for Activators of Cytochrome P450 3A4 (AID 885); also: nearly all actives have a fitted effect of over 65% in size
# Chain of Cytochrome P450 3A4 (Homo sapiens) (P08684 whole entry, looked up): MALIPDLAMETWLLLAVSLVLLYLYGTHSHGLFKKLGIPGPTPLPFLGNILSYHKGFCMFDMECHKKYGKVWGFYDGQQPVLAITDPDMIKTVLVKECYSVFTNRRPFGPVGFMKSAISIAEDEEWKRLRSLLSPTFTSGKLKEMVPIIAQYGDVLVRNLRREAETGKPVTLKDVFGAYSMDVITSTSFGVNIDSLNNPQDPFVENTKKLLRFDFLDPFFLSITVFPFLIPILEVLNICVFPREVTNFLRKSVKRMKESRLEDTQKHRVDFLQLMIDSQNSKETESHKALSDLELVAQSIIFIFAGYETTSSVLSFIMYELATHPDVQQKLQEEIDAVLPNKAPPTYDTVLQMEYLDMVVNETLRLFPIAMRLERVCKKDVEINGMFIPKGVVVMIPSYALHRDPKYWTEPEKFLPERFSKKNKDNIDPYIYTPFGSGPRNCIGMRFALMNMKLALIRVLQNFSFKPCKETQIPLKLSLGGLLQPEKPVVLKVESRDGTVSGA
# In short: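 Activators are scored by enhanced luminescence from CYP3A4 conversion of luciferin-PPXE (25uM, equal to KM) to luciferin, after 60 min at RT with an NADPH-regenerating system.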
# [12] = target: Cytochrome P450 2C19 (Homo sapiens) (UniProt P33261); assay: qHTS Assay for Inhibitors and Substrates of Cytochrome P450 2C19 (AID 899); also: potency is read from the fitted curve at half-maximal effect; nearly all actives have a fitted effect of over 60% in size
# Chain of Cytochrome P450 2C19 (Homo sapiens) (P33261 whole entry, looked up): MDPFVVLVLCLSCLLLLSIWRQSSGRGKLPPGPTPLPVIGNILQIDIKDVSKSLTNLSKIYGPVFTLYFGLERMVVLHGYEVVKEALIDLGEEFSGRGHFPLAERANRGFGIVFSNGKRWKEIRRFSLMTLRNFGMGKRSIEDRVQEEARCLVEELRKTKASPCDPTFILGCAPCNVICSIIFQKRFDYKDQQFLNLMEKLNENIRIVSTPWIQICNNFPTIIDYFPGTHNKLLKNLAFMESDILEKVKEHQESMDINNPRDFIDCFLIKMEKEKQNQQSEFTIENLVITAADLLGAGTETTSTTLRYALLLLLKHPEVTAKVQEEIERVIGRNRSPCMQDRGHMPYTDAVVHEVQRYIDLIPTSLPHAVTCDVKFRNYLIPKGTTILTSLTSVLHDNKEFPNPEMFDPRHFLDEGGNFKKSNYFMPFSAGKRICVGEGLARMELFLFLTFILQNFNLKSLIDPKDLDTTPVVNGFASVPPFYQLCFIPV
# In short: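 Luminescent read-out of luciferin formed from Luciferin-H EGE (10uM, equal to KM). Enzyme 5nM in 50mM KPO4; compound added, 10 min at 37C, then NADPH regenerating system for 60 min at 37C. Full inhibition defined by 57uM ketoconazole.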
# [13] = qHTS Assay for Identification of Small Molecule Agonists for Thrombopoietin (TPO) Signaling Pathway (AID 917)
# In short: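 First, Ba/F3 cells with human TPO receptor were held overnight without IL-3. Next, compounds and TPO (26 pM final) were added. After 24 hrs at 37 C, luciferase detection reagent was added and luminescence measured following 10 min at room temperature.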
# [14] = target: Muscarinic acetylcholine receptor M1 (Rattus norvegicus) (UniProt P08482); assay: qHTS Assay for Antagonists of Acetylcholine Muscarinic M1 Receptor: Measurement of IP-One Response (AID 944); also: potency is read from the fitted curve at half-maximal effect; nearly all actives have a fitted effect of over 75% in size
# In short: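 IP1 accumulation measured via TR-FRET between d2-IP1 and Eu-cryptate anti-IP1 antibody after carbachol (200 nM, EC80) stimulation for 30 min; rat M1-transfected CHO cells received compound 10 min before agonist.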
# [15] = target: Pyruvate kinase (Leishmania mexicana) (UniProt Q27686); assay: qHTS Validation Assay for Inhibitors of Leishmania Mexicana Pyruvate Kinase (AID 945)
# In short: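 The enzyme is a highly purified E451W mutant of LmPYK used at 0.2 nM. It converts 0.5 mM PEP and 0.1 mM ADP over 1 h at room temperature; product ATP is quantified by luciferase luminescence relative to DMSO controls.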
# [16] = target: Pyruvate kinase PKM (Homo sapiens) (UniProt P14618); assay: qHTS Assay for Activators of Human Muscle Pyruvate Kinase (AID 954; active = well fitted curve in the direction sought with a large enough effect, not every such curve was filed as active)
# In short: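 PKM2, human, >95% pure, 0.1 nM; PEP 0.5 mM (Km), ADP 0.1 mM; 50 mM imidazole pH 7.2, 50 mM KCl, 0.01% Tween 20, 0.05% BSA; 1 h RT; luciferase luminescence readout.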
# [17] = target: Alpha-galactosidase (Coffea arabica) (UniProt Q42656); assay: Counterscreen for Glucocerebrosidase Inhibitors: qHTS Assay for Coffee Bean alpha-Galactosidase at pH 4.5 (AID 957)
# Chain of Alpha-galactosidase (Coffea arabica) (Q42656 whole entry, looked up): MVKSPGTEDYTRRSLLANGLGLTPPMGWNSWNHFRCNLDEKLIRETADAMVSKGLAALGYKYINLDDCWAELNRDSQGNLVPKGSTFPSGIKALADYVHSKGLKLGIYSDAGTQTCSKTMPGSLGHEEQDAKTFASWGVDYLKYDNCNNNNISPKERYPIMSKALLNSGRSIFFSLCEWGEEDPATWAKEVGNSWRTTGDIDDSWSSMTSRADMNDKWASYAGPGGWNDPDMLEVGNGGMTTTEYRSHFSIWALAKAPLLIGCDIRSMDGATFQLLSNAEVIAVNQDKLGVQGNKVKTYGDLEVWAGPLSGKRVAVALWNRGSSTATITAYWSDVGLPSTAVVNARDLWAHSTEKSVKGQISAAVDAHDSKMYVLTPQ
# In short: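 Fluorogenic qHTS at pH 4.5 (citrate buffer with Tween-20): 2 nM enzyme, 80 uM 4-MU-alpha-galactoside substrate, compound titrated 0.7 nM to 77 uM, 20 min room temperature. Glycine/NaOH stop; 4-MU read Ex 365/Em 440; Hill-equation AC50 against no-enzyme and enzyme controls.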
# [18] = target: Alpha-galactosidase A (Homo sapiens) (UniProt P06280); assay: Counterscreen for Glucocerebrosidase Inhibitors: qHTS Assay for Human alpha-Galactosidase at pH 4.5 (AID 992)
# Chain of Alpha-galactosidase A (Homo sapiens) (P06280 whole entry, looked up): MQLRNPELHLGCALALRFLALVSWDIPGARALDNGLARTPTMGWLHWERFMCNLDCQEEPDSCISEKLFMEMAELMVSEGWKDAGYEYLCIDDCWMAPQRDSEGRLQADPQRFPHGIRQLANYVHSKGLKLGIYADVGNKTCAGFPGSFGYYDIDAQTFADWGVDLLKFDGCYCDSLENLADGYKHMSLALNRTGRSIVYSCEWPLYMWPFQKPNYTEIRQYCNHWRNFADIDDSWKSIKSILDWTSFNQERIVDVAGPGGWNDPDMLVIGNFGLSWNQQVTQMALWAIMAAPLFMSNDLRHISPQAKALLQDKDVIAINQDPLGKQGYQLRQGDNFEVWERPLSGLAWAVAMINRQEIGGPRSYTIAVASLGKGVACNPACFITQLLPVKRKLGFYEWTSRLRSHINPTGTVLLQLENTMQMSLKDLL
# In short: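 Fluorogenic 4-MU alpha-D-galactoside (80 uM) hydrolysis, 2 nM enzyme, pH 4.5 citrate buffer + 0.005% Tween-20; 20 min RT; NaOH/glycine pH 10 stop; Ex365/Em440. Compounds titrated 0.7 nM–77 uM; Hill-equation AC50.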
# [19] = target: alpha-glucosidase (Oryza sativa, rice) (UniProt Q653V4); assay: Counterscreen for Glucocerebrosidase Inhibitors: qHTS Assay for Rice alpha-Glucosidase at pH 5.0 (AID 997)
# In short: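 Endpoint fluorogenic assay at pH 5.0: compounds (0.7 nM to 77 uM) titrated against 4 nM rice enzyme and 400 uM 4-MU-alpha-glucoside for 20 min at room temperature; NaOH/glycine stop, read ex 365/em 440 nm, Hill-fitted AC50.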
# [20] = target: Alpha-galactosidase (Coffea arabica) (UniProt Q42656); assay: Counterscreen for Glucocerebrosidase Inhibitors: qHTS Assay for Coffee Bean alpha-Galactosidase at pH 5.9 (AID 998)
# In short: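 Enzyme 2 nM + cpd (0.7 nM–77 uM titration) + 4-MU-alpha-Gal 80 uM, pH 5.9 citrate/Tween-20, RT 20 min, NaOH/glycine stop pH 10, fluor 365/440. Normalized to no-enzyme and full-activity controls; Hill-fit AC50.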
# [21] = qHTS Assay for Lipid Storage Modulators (AID 1519; calls by dose curve); details: Drosophila S3 cells, BODIPY lipid droplet/cell ratio, laser cytometry, cells loaded with oleic acid
# In short: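 Cells seeded at 5,000 per well were treated with compounds over a concentration series and loaded with oleic acid (400 uM, as added). Lipid droplet fluorescence (488 nm excitation, 500-530 nm channel) was read by laser-scanning cytometry and normalized to 20 uM Triacsin C.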
# [22] = target: Ubiquitin carboxyl-terminal hydrolase 1 (Homo sapiens) (UniProt O94782); assay: Inhibitors of USP1/UAF1: Pilot qHTS (AID 504865);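 also: rhodamine fluorescence freed from ubiquitin-rhodamine substrate followed over time; top concentration of the series differs between compounds; nearly all actives have a fitted effect of over 35% in size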
# Chain of Ubiquitin carboxyl-terminal hydrolase 1 (Homo sapiens) (O94782 whole entry, looked up): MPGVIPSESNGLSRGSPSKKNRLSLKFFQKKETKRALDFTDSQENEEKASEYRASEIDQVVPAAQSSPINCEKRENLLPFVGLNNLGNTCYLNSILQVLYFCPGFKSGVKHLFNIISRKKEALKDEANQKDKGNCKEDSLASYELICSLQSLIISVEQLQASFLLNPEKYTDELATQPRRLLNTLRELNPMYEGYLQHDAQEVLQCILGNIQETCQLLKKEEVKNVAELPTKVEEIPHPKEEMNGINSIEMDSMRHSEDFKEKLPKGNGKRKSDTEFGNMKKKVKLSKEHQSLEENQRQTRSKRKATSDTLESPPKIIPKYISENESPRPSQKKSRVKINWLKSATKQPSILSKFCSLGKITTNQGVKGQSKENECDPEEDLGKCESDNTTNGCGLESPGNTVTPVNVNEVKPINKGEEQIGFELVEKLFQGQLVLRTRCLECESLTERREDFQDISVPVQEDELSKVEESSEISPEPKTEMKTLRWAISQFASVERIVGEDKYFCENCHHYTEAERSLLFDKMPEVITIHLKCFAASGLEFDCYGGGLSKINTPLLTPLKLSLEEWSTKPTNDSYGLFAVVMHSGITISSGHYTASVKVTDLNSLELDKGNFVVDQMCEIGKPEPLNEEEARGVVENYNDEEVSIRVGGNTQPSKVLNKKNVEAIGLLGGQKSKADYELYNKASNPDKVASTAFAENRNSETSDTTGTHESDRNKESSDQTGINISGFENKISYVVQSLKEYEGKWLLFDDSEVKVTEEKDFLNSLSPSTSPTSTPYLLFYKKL
# In short: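 USP1/UAF1 complex (1nM) preincubated with compound 15 min at room temperature, then Ub-Rho substrate (150nM final) added. Fluorescence read kinetically at 480/540 nm, 6 reads every 60 seconds. Buffer: 50mM HEPES pH 7.8, 0.5mM EDTA, 0.1 mg/ml BSA, 1mM TCEP, 0.01% Tween-20.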
# [23] = target: DNA dC->dU-editing enzyme APOBEC-3G (Homo sapiens) (UniProt Q9HC16); assay: qHTS for inhibitors of Vif-A3G interactions: Validation (AID 588379)
# Chain of DNA dC->dU-editing enzyme APOBEC-3G (Homo sapiens) (Q9HC16 whole entry, looked up): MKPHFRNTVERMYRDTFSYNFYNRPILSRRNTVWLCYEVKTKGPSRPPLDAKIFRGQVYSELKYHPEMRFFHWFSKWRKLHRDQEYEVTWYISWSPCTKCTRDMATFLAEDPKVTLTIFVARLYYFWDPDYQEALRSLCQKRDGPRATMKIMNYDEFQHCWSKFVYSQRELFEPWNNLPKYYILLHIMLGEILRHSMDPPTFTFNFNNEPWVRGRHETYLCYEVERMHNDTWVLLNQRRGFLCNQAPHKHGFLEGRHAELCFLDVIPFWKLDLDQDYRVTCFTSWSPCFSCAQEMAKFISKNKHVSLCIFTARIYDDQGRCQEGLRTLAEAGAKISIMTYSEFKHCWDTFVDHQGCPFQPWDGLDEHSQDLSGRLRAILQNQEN
# In short: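 Yellow fluorescence (Ex 488, Em 500-530) of Vif-coexpressing HeLa A3G-eYFP cells, scanned by Acumen cytometer, reports blocked A3G degradation. Cells plated at 700/well overnight at 37 deg C before compound addition, then a further overnight compound incubation at 37 deg C.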
# [24] = target: Glucocorticoid receptor (Homo sapiens) (UniProt P04150); assay: GR-EFC Redistribution (AID 451; calls by dose curve; also: potency is read from the fitted curve at half-maximal effect); details: CHO-K1 GR-EFC translocation, beta-gal luminescence, 2 h
# In short: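 CHO-K1 cells expressing nuclear EA and GR-ED fragments of b-gal; compounds titrated up to 46 uM final, 2 h at 37 C. GR nuclear translocation read as complemented b-gal luminescence after 1 h RT detection.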
# [25] = target: Cytochrome P450 2D6 (Homo sapiens) (UniProt P10635); assay: qHTS Assay for Inhibitors and Substrates of Cytochrome P450 2D6 (AID 891); also: potency is read from the fitted curve at half-maximal effect; nearly all actives have a fitted effect of over 60% in size
# In short: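 Luminescent read-out of luciferin formed by 5 nM human CYP2D6 demethylating 30 uM Luciferin-ME EGE (Km level) over 60 min at room temperature after NADPH regeneration addition. Data normalized to full inhibition by 1.43 uM quinidine.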
# [26] = measured here: cell count channel max response
# [27] = measured here: lipid channel max response
structure (smiles),measurement,setting,value
O=C1CSC(c2ccccc2Cl)c2cc(Cl)ccc2N1 (stereo not drawn),Potency,[1],inactive
same,Potency,[2],inactive
C[C@@H](Cc1ccc(OCC(=O)O)cc1)NC[C@H](O)c1cccc(Cl)c1,outcome,[3],inactive
same,Potency,[4],inactive
same,"activity change, negative = inhibition",[5]; at 38 µM (top of the series),-11.2% (inactive)
same,outcome,[6],inactive
same,Potency,[7],> 46 µM (inactive)
same,outcome,[8],inactive
same,Potency,[9],inactive
same,Potency,[10],6.31 µM (active)
same,Potency,[11],inactive
same,Potency,[12],5.01 µM (active)
same,outcome,[13],inactive
same,Potency,[14],14.1 µM (active)
same,outcome,[15],inactive
same,outcome,[16],inactive
same,outcome,[17],inactive
same,outcome,[18],inactive
same,outcome,[19],inactive
same,outcome,[20],inactive
same,"activity change, negative = inhibition",[21]; at 57.5 µM (top of the series),-1.87% (inactive)
same,max response,[21]; [26],11.5%
same,max response,[21]; [27],8.85%
same,Potency,[22],inactive
same,Potency,[23],inactive
same,Potency,[1],inactive
same,Potency,[2],inactive
CCCN1C[C@H](C)N([C@H](c2ccc(C(=O)N(CC)CC)cc2)c2cccc(OC)c2)C[C@H]1C,Potency,[7],> 46 µM (inactive)
same,outcome,[8],inactive
same,Potency,[9],inactive
same,"activity change, negative = inhibition",[21]; at 57.5 µM (top of the series),9.16% (inactive)
same,max response,[21]; [26],26.5%
same,max response,[21]; [27],30.1%
same,Potency,[22],inactive
same,Potency,[23],inactive
same,Potency,[1],inactive
same,Potency,[2],inactive
NC(=O)[C@@H]1CCCN1C(=O)[C@H](Cc1ccccc1)NC(=O)[C@@H]1CCCN1C(=O)[C@@H](N)Cc1ccc(O)cc1 (H-YPFP-NH2),"activity change, negative = inhibition",[1],12.8% [at 6.83 µM] (inactive)
same,"activity change, negative = inhibition",[2],-13.2% [at 3.88 µM] (inactive)
c1cncc(C2=NCCC2)c1,outcome,[3],inactive
same,"activity change, negative = inhibition",[5]; at 17.2 µM (top of the series),-0.876% (inactive)
same,outcome,[6],inactive
same,Potency,[7],> 20.6 µM (inactive)
same,Potency,[24],> 20.6 µM (inactive)
same,outcome,[8],inactive
same,Potency,[9],inactive
same,"activity change, negative = inhibition",[21]; at 25.7 µM (top of the series),-0.221% (inactive)
same,max response,[21]; [26],-18.1%
same,max response,[21]; [27],-18.1%
same,Potency,[22],inactive
same,Potency,[1],inactive
same,Potency,[2],inactive
c1ccc(C[C@@H](c2ccccc2)N2CCCCC2)cc1,Potency,[4],15.8 µM (active)
same,Potency,[7],> 46 µM (inactive)
same,Potency,[24],> 46 µM (inactive)
same,outcome,[8],inactive
same,Potency,[9],4.77 µM (active)
same,Potency,[11],inactive
same,Potency,[25],2 µM (active)
same,"activity change, negative = inhibition",[21]; at 57.5 µM (top of the series),-5.07% (inactive)
same,max response,[21]; [26],-11.4%
same,max response,[21]; [27],-18.1%
same,Potency,[22],inactive
same,Potency,[23],inactive
same,Potency,[1],inactive
same,Potency,[2],inactive
CSCC[C@H](NC(=O)[C@H](Cc1ccccc1)NC(=O)CNC(=O)CNC(=O)[C@@H](N)Cc1ccc(O)cc1)C(=O)O,"activity change, negative = inhibition",[1],-0.9% [at 6.83 µM] (inactive)
same,"activity change, negative = inhibition",[2],-26.7% [at 3.88 µM] (inactive)

# From PubChem BioAssay (NCATS)
